In PubChem BioAssay AID2717 (Broad Institute, 2010):
The campaign covered roughly 300,000 compounds. About 3,200 (1.1%) were called active. Rule as the data show it: active = inhibition above about 75%; inconclusive = no clear call, values can overlap the other calls; inactive = below that; tested in HMLE shEcad cells. The entries come from a sample that favours actives as a whole.

test: cancer stem cell viability inhibitors, primary screen, luminescence (AID 2717); details: cancer stem cell-like cells viability, at 7.5 µM, stronger effect = higher value

Row | SMILES | inhibition
1 | O=C(COC(=O)c1cc(S(=O)(=O)N2CCOCC2)ccc1F)NC1CC1 | -6.89% (inactive)
2 | CSc1nc2ccc(NC(=O)c3c(F)cccc3F)cc2s1 | 4.73% (inactive)
3 | Cc1cccc(NC(=O)c2ccc(S(=O)(=O)N(C)c3ccccc3)cc2)n1 | -22% (inactive)
4 | S=c1[nH]nc(-c2cc(-c3ccccc3)n[nH]2)n1/N=C/c1c2ccccc2cc2ccccc12 | 48% (inactive)
5 | CN(C)c1nc(Nc2ccc(Cl)c(Cl)c2)nc(N(C)C)n1 | -14.7% (inactive)
6 | Cn1c(CC(=O)NNC(=O)c2ccccc2F)nc2ccccc21 | -2.01% (inactive)
7 | CCN1C(=O)/C(=C\N2CCN(c3cccc(Cl)c3)CC2)SC1=S | 100% (active)
8 | CCOC(=O)CCCNC(=O)COC(=O)/C=C/c1ccc2c(c1)OCO2 | -10.5% (inactive)
9 | Cc1ccc(Oc2nc(-c3ccccn3)nc3ccccc23)cc1 | 4.28% (inactive)
10 | COc1ccc(NC(=O)CNc2cc(S(=O)(=O)N3CCOCC3)ccc2N2CCOCC2)c(OC)c1 | 6.36% (inactive)
11 | CSc1ncccc1C(=O)Nc1cccc(S(=O)(=O)N2CCOCC2)c1 | -12.8% (inactive)
12 | CC1CN(C(=O)c2ccc([N+](=O)[O-])s2)CC(C)O1 (configuration not stated) | 0.926% (inactive)
13 | COc1cc(OC)cc(-c2cc3ccc(F)cc3cn2)c1 | 47% (inactive)
14 | C=C(C)COc1ccc(-c2n[nH]c(C)c2-c2ccccc2)c(O)c1 | -11.5% (inactive)
15 | Cc1ccc(C2(C)NC(=O)N(CC(=O)N3CC(=O)Nc4ccccc43)C2=O)cc1 (configuration not stated) | -12.5% (inactive)
16 | CCCCn1c(CCCNC(=O)CC)nc2ccccc21 | -2.03% (inactive)
17 | CC(=O)Nc1ccc(C(=O)NNC(=O)CCCCC(=O)NNC(=O)c2ccc(NC(C)=O)cc2)cc1 | 0.726% (inactive)
18 | CC[C@@H]1Cc2cc(O)ccc2C2=C1c1ccc(O)cc1C[C@H]2CC | 102% (active)
19 | CCN(CC)S(=O)(=O)c1ccc(N2CCOCC2)c(NC(=O)C(C)Oc2ccc(F)cc2)c1 (configuration not stated) | -11.2% (inactive)
20 | Cc1nn(-c2ccccc2)nc1C(=O)OCC(=O)N1CCCCC1C (configuration not stated) | 3.22% (inactive)
21 | Cc1nn(C)c(C)c1NS(=O)(=O)c1ccc(OC(F)(F)F)cc1 | 1.58% (inactive)
22 | O=Cc1cn(Cc2ccccc2)nc1-c1cccnc1 | -1.18% (inactive)
23 | CCN1C(=O)/C(=C\N2CCOCC2)SC1=S | -22.1% (inactive)

Row | SMILES | inhibition
24 | CC1(C)C2CC[C@]3(C)C(CC=C4[C@@H]5C[C@@](C)(CO)CC[C@]5(C(=O)O)CC[C@]43C)[C@@]2(C)CC[C@@H]1O (some centres not stated) | -8.25% (inactive)
25 | CCOc1ccc2nc(NC(=O)c3cc([N+](=O)[O-])ccc3N3CCOCC3)sc2c1 | 36.3% (inactive)
26 | COc1cccc(NC(=O)COc2cccnc2[N+](=O)[O-])c1 | -14.1% (inactive)
27 | COc1cc(C=NNC(=O)c2cccnc2)ccc1OC(=O)c1ccccc1F | -6.57% (inactive)
28 | COc1ccc(NS(=O)(=O)c2cc(NC(=O)c3ccc(S(=O)(=O)N(C)C)cc3)ccc2N2CCOCC2)cc1 | -5.14% (inactive)
29 | COc1ccc(CNC(=O)COC(=O)c2sccc2C)cc1OC | 0.384% (inactive)
30 | CCN1CCN(C(c2cccnc2)c2cc(Cl)c3cccnc3c2O)CC1 (configuration not stated) | 77.7% (active)
31 | COc1ccc(C)cc1NC(=O)CSc1cccc[n+]1[O-] | -18.1% (inactive)
32 | O=C1OC[C@@H]2CCCN2C(=O)[C@H](CC(=O)N(CCO)Cc2ccccc2)C/C=C\CC[C@@H]1Cc1ccc(F)cc1 | -11.9% (inactive)
33 | COc1ccc(C(=O)OCC(=O)c2cc(C)n(CC3CCCO3)c2C)cc1[N+](=O)[O-] (configuration not stated) | 37.8% (inactive)
34 | Cc1ccc(-c2csc(-c3c[nH]c4ccccc34)n2)cc1 | 0.177% (inactive)
35 | CCN1/C(=C\c2ccc3ccccc3[n+]2CC)Sc2cc(C)ccc21 | 89.1% (active)
36 | Cc1cc(C)c[n+](-c2nc3ccccc3nc2[N-]S(=O)(=O)c2cccs2)c1 | -12.3% (inactive)
37 | CCOc1cccc(/C=C/c2ccc3ccccc3n2)c1OC(C)=O | 64.6% (inactive)
38 | O=C1NC(c2cccc(Cl)c2)Nc2ccccc21 (configuration not stated) | 23% (inactive)
39 | CC1CC(=NNC(=O)C2COc3ccccc3O2)CC(C)(C)C1 (configuration not stated) | -9.31% (inactive)
40 | CCOC(=O)CSC1=C(C#N)C(c2sccc2C)CC(=O)N1 (configuration not stated) | 78.4% (active)
41 | O=c1cc(N2CCCCC2)c(-c2ccccc2)nn1Cc1cccc(F)c1 | 76.4% (active)
42 | O=C(c1ccc(S(=O)(=O)NCc2ccco2)cc1)N1CCN(c2ccccc2)CC1 | -16.3% (inactive)
43 | CS(=O)(=O)c1ccc(C(=O)NNC(=O)c2cccs2)cc1 | -0.179% (inactive)
44 | CC1(C)CC[C@@]2(C(=O)O)C(C1)C1=CCC3[C@@]4(C)CC[C@H](O)C(C)(C)C4CC[C@@]3(C)[C@]1(C)C[C@H]2O (some centres not stated) | 87.8% (active)
45 | COc1ccc(Cc2nnc(N/N=C/c3ccccc3O)[nH]c2=O)cc1OC | 106% (active)
46 | O=C(CN1C(=O)NC2(CCCCCCC2)C1=O)NCc1ccc(F)cc1 | -11.3% (inactive)

Row | SMILES | inhibition
47 | CC(=O)Nc1ccc(/C=C/C(=O)c2ccccc2)cc1 | 2.62% (inactive)
48 | COc1ccc2c(c1)c1ncn(Cc3ccccn3)c(=O)c1n2C | -14.9% (inactive)
49 | CCCc1cc(=O)[nH]c(SCC(=O)c2cc(C)n(CCC)c2C)n1 | -3.32% (inactive)
50 | Clc1ccc(CN2CCN(/N=C/c3cccnc3)CC2)cc1 | 3.75% (inactive)
51 | CCOC(=O)c1c(-c2ccccc2)oc2cc(Br)c(O)c(C=O)c12 | 100% (active)
52 | Oc1ccc(N2CCN(C(=S)NCc3ccccc3)CC2)cc1 | 76.5% (active)
53 | Cc1ccc(-c2csc(-c3cc(C)on3)n2)cc1 | -0.292% (inactive)
54 | Oc1ccccc1N1CCN(C(=S)NCc2ccccc2)CC1 | 12% (inactive)
55 | Oc1c(Cl)cc(Cl)c(Cl)c1Cc1c(O)c(Cl)cc(Cl)c1Cl | 99.3% (active)
56 | COc1cc(/C=N/O)cc(Br)c1OS(=O)(=O)c1ccc(C)cc1 | -11.5% (inactive)
57 | Cc1ccc(NC(=O)C2CCC(C(C)(C)C)CC2)cc1S(=O)(=O)N1CCOCC1 (configuration not stated) | 45.1% (inactive)
58 | COc1ccc(C(=O)C(C)OC(=O)c2cccc(S(=O)(=O)Nc3c(C)n(C)n(-c4ccccc4)c3=O)c2)cc1 (configuration not stated) | -12.3% (inactive)
59 | O=C1CC2(CCCC2)C(=O)N1CN1CCN(S(=O)(=O)c2ccc(F)cc2F)CC1 | -4.63% (inactive)
60 | O=C(CS(=O)(=O)c1cn(Cc2cccc(F)c2)c2ccccc12)N1CCCCC1 | -3.16% (inactive)
61 | O=C(CCCO)N/N=C/c1cc(Br)ccc1O | -5.24% (inactive)
62 | CCC[C@H]1CCCC/C=C\CCCC(=O)OCCN1C(=O)OC(C)(C)C | -20.7% (inactive)
63 | CN(C)c1ccc(/C=C/C(=O)c2ccc(O)cc2)cc1[N+](=O)[O-] | 26.4% (inactive)
64 | CN(C(=O)CSc1cccc[n+]1[O-])C1CCCCC1 | -18.5% (inactive)
65 | O=C(COC(=O)c1ccc(F)cc1)NCC1COc2ccccc2O1 (configuration not stated) | -14.2% (inactive)
66 | CCn1nccc1C(=O)Nc1ccc(Cl)c(Cl)c1 | 6.24% (inactive)
67 | COc1cc(/C=N/O)ccc1OCc1ccc([N+](=O)[O-])cc1 | 1.34% (inactive)
68 | CC1Cc2ccccc2N1S(=O)(=O)c1cccc(C(=O)OCC(=O)N2CCOCC2)c1 (configuration not stated) | -6.52% (inactive)
69 | Cc1c(CC(=O)NCCCCCC(=O)O)c(=O)oc2cc3occ(-c4ccccc4)c3cc12 | -4.15% (inactive)

Row | SMILES | inhibition
70 | CN(C(=O)c1cccc(NC(=O)Cc2ccc([N+](=O)[O-])cc2)c1)C1CCC1 | 1.28% (inactive)
71 | CCCCOC(=O)Cn1c(=N)n(CCN(CC)CC)c2ccccc21 | 0.539% (inactive)
72 | O=C(CSc1nccn1-c1cccc(F)c1)NC1CCCC1 | -0.605% (inactive)
73 | CC1CCCCC1NC(=O)Cn1c(=O)cnc2ccccc21 (configuration not stated) | 0.34% (inactive)
74 | O=C(COC(=O)CSc1ccccc1)Nc1ccc(F)cc1F | -0.0328% (inactive)
75 | CCOC(=O)/C(=C\c1ccc([N+](=O)[O-])cc1)C(=O)c1cc(C(C)=O)c(Nc2ccccc2)s1 | 88.4% (active)
76 | O=C(C[C@@H]1C/C=C\CCC(=O)OC[C@@H]2CCCN2C1=O)NCCO | -0.206% (inactive)
77 | COc1cc(/C=N/O)cc(Br)c1OCc1cccc(Cl)c1 | 80.5% (active)
78 | O=C(Nc1cccc(C(F)(F)F)c1)c1ccc(N2CCNCC2)c([N+](=O)[O-])c1 | -16.4% (inactive)
79 | CCN(C[C@H]1N[C@@](CC)(C(=O)OC)[C@H]2C(=O)N(Cc3ccccc3)C(=O)[C@@H]12)S(=O)(=O)c1ccc(C(F)(F)F)cc1 | 44.8% (inactive)
80 | CCCCn1c(-c2cccc(C)c2)nc2cc3[nH]c(=O)c(C(C)C)nc3cc21 | 75.5% (active)
81 | Cn1nnnc1SCC(=O)Nc1cccc(S(=O)(=O)N2CCCCC2)c1 | 1.58% (inactive)
82 | Cc1cccc(-n2ncc(Cl)c(Cl)c2=O)c1 | 138% (active)
83 | COc1cccc(/C=N/NC(=O)c2[nH]nc3c2CCc2ccccc2-3)c1O | 111% (active)
84 | Cc1ccc(NC(=O)c2cccc(S(=O)(=O)N3CCCc4ccccc43)c2)nc1 | 0.233% (inactive)
85 | Cc1ccc(NC(=O)C2CC2)cc1S(=O)(=O)N1CCOCC1 | -16% (inactive)
86 | CN(CCc1ccccc1)C(=O)c1cccc(NC(=O)Cc2ccc([N+](=O)[O-])cc2)c1 | -6.88% (inactive)
87 | CN(CC(=O)Nc1ccc(C(N)=O)cc1)S(=O)(=O)c1ccc2c(c1)OCCO2 | -1.86% (inactive)
88 | N#Cc1nc(-c2cccc3ccccc23)oc1N | 8.01% (inactive)
89 | COc1ccc(Nc2cc(Cl)ccc2C(=O)O)cn1 | 5.84% (inactive)
90 | CC(=O)Nc1ccc(Nc2c3ccccc3nc3ccccc23)cc1 | 85.3% (active)
91 | O=c1ccc2c(-c3ccccc3S(=O)(=O)O)c3ccc(O)c(O)c3oc-2c1O | 25.4% (inactive)
92 | Cc1cccc(N(CC(=O)N=Nc2c(O)[nH]c3ccccc23)S(C)(=O)=O)c1C | -17.4% (inactive)
